Assay outcomes deposited in PubChem BioAssay by National Center for Advancing Translational Sciences (NCATS).
In the library only some 19% were active in any assay of this set; here they are far more common.
SW480 rereplic = A quantitative high throughput screen for small molecules that induce DNA re-replication in SW480 colon adenocarcinoma cells. 1.8% of 340,000 active. AID 624297, 2012. SW480 DNA re-replication, Hoechst DNA content imaging, 48 h. Potency, µM (doses to about 46.1 µM), for inactives: at the highest dose re-replication activation, most hits filed as activators; further: potency means the concentration at half of the fitted maximal effect; % of control where 0% means no effect; nearly all actives have a fitted effect of over 55% in size
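Compounds, transferred as 23 nL by pin tool, were incubated with cells for 48 hr; DNA content per nucleus was then quantified by Hoechst staining and fluorescence plate imaging.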
TDP1 cell CPT = qHTS for Inhibitors of human tyrosyl-DNA phosphodiesterase 1 (TDP1): qHTS in cells in presence of CPT | chicken DT40 Tdp1-/-;hTDP1 cells + 20 nM CPT, ATP luminescence, 48 h | Potency, µM (doses to about 46.2 µM), for inactives: at the highest dose activity change, negative = growth inhibition, actives largely listed as inhibitors | 12% of 420,000 active; further: potency means the concentration at half of the fitted maximal effect; on the % scale 0 is the no-effect control and ±100 the full control effect; nearly all actives have a fitted effect of over 55% in size
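Chicken DT40 Tdp1-/- cells stably complemented with human TDP1 were seeded at 400 cells/well in medium containing 20 nM camptothecin, exposed to pin-transferred compounds, and grown at 37 °C for at least 48 hr. Viability was read as ATP luminescence.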
Chronic BCR inh = qHTS Assay to Find Inhibitors of Chronic Active B-Cell Receptor Signaling. 0.05% of 340,000 active. AID 493014, 2011. Potency, µM (doses to about 46.1 µM), for the others: at the highest dose activity change, negative = inhibition, hits mostly inhibitors. ABC-DLBCL IkBa-CBG/CBR reporter, luminescence ratio, 4 h; active means well fitted inhibition curve with a large enough effect in the signal ratio, with a control signal flat, not every such curve was filed as active; inconclusive means small, poorly fitted or top-dose-only effect, or effect the other way, or a change in a side signal; the % refers to the signal ratio;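 further: potency means the concentration at half of the fitted maximal effect; plate controls were basal doxycycline-induced cells for no effect and cells given 10 µM MG132 for full effect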
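Concentration-response series (up to 46 uM) were applied to TMD8 dual-reporter cells for 4 h at 37C with doxycycline. Green/red ratio, after filter-overlap correction, defined %Activity; red signal alone was normalised to basal cells and zero luminescence.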
DT40 TDP1 no CPT = qHTS for Inhibitors of human tyrosyl-DNA phosphodiesterase 1 (TDP1): qHTS in cells in absence of CPT; DT40 Tdp1-/- hTDP1 cells, no CPT, ATP luminescence, 48 h; Potency, µM (top dose mostly 46.2 µM), for the others: at the top dose activity change, negative = growth inhibition, actives largely listed as inhibitors; 15% of 420,000 active; AID 686978, 2013; further: potency means the concentration at half of the fitted maximal effect; on the % scale 0 is the no-effect control and ±100 the full control effect; nearly all actives have a fitted effect of over 55% in size
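Seeded 400 DT40-hTDP1 cells/well (vehicle DMSO, no 20 nM CPT); pinned compounds; ≥48 hr at 37 °C; CellTiter-Glo luminescence as viability measure.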
IL-1B inflam inh = qHTS for Inhibitors of Inflammasome Signaling: IL-1-beta AlphaLISA Primary Screen. THP-1 LPS/ATP IL-1B secretion, AlphaLISA, 16 h; active compounds read low. activity change, % at 57.5 µM. 4.7% of 360,000 active. AID 743279, 2014; in the data active means activity change below about -50%; inconclusive means mostly about -30% to -49%; further: on the % scale 0 is the no-effect control and ±100 the full control effect
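Secreted IL-1B measured by AlphaLISA bead assay after 16 h compound exposure of THP-1 cells; compounds (final up to 57.5 uM) added 1 h before LPS (250 ng/mL) and ATP (1.25 mM) stimulation; lower signal means less secretion.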
MCF10A rereplic = A quantitative high throughput screen for small molecules that induce DNA re-replication in MCF 10a normal breast cells; MCF 10A DNA re-replication, Hoechst nuclear intensity, 48 h; AID 624296, 2012; 2.9% of 350,000 active; Potency, µM (series often up to 46.1 µM), for the others: at the top dose activity, positive = re-replication, actives largely listed as activators; further: potency means the concentration at half of the fitted maximal effect; % of control where 0% means no effect; nearly all actives have a fitted effect of over 50% in size
An asterisk follows results filed as active; ? = inconclusive; · = no result shown; [ ] = dose if it differs, or a comment. Unless noted, the call rests on the fitted dose curve; in most records, active means well fitted curve in the direction sought with a large enough effect; inconclusive means small, poorly fitted or top-dose-only effect, or another doubt; inactive means no such curve, though single readings can be large; an effect the other way counts as inactive or inconclusive.

SMILES	SW480 rereplic	TDP1 cell CPT	Chronic BCR inh	DT40 TDP1 no CPT	IL-1B inflam inh	MCF10A rereplic
CCOC(=O)C(C)Oc1cccc2c(=O)n(CC(=O)N3CCCc4ccccc43)ccc12 (configuration not stated)	-0.4%	-13.8%	1.9%	-10.0%	2.5	9.9%
COc1ccc(/C=C/C(=O)OCC(=O)NC2CCCC2)c(OC)c1	-4.0%	-27.7%	6.2%	?	0.1	-0.4%
Cc1cnc(C(=O)OCC(=O)Nc2ccc(C)c(S(=O)(=O)N3CCOCC3)c2)cn1	-7.3%	-1.5%	1.5%	-3.6%	1.6	3.5%
CCC(C)[C@H]1CNC(=O)C(=O)N1CCc1cccc2ccccc12 (some centres not stated)	·	-7.0%	·	-12.4%	·	·
CC(C)(C)C(=O)NC(=S)NCc1ccccc1	-90.1%	-4.6%	1.3%	-3.7%	5.6	-35.0%
Cc1ccc2ncnc(Oc3ncccc3[N+](=O)[O-])c2c1	-15.5%	5.8µM*	-8.6%	6.51µM*	0.0	-1.7%
Cc1c(C(=O)N2CCC(C)CC2)oc2ccc3c(c12)C(O)CC1(CCCCC1)O3 (configuration not stated)	?	16.4µM*	2.7%	?	-20.6	?
CCOC(=O)C1=C(C)n2c(s/c(=C/c3cccc([N+](=O)[O-])c3)c2=O)=NC1c1ccc(O)c(OC)c1 (configuration not stated)	?	16.4µM*	-9.6%	16.4µM*	-78.2*	16.4µM*
COCc1c(C(=O)OC)nnn1-c1ccc(C(F)(F)F)cc1[N+](=O)[O-]	-1.2%	18.4µM*	-2.9%	-9.8%	-72.3*	-0.5%
COc1ccccc1NC(=O)c1cc(Sc2nncn2C)nc2ccccc12	-7.0%	-13.4%	2.2%	-11.7%	-10.7	-5.7%
CC(C)NC(=O)C1(C)CCCN1C(=O)c1cc(C#N)cs1 (configuration not stated)	·	2.8%	·	-2.0%	22.4	·
CCOC(=O)c1c(C)[nH]c(CCC(=O)Nc2ccccc2OCC)c1C	·	?	·	23.1µM*	·	·
CC(C)C[C@H]1CNC(=S)N1CC1CCCN1C[C@H](Cc1ccc(O)cc1)N1C[C@H](Cc2ccccc2)N(CC2CCCCC2)C1=S (some centres not stated)	2.6%	5.8µM*	·	5.8µM*	-53.7*	?
Cc1nc2ccccc2nc1C	·	9.9%	·	6.4%	·	·
COc1ccc(CCNC(=O)c2ccccc2C(=O)NCCc2ccc(OC)cc2)cc1	4.8%	-8.6%	·	-10.6%	3.6	-0.2%
O=C(Nc1cccc(-c2cn3ccccc3n2)c1)c1cccc(Cl)c1	21.4%	?	10.9%	18.4µM*	-103.9*	?
CCN(CC)S(=O)(=O)c1ccc(Oc2ccccc2)c(N)c1	-0.3%	?	-1.1%	?	-14.4	6.3%
Cc1ccccc1NC(=O)/C=C/c1cccc(C(F)(F)F)c1	1.9%	-19.3%	?	-22.6%	-56.9*	-1.7%
COc1ccc(C(=O)N/N=C/C(=O)c2ccccc2)cc1	4.8%	-21.9%	-6.1%	2.4%	-3.1	14.5%
COc1ccccc1N1CCN(c2nc(CNC(=O)c3cc(C)oc3C)nc3ccccc23)CC1	·	-19.9%[9.04 µM]	·	?	·	·
NC1=NC(=O)/C(=C\c2cc([N+](=O)[O-])ccc2Cl)S1	0.461µM*	-26.1%	0.7%	?	-4.5	-0.7%
O=c1[nH]c(CN2CCN(c3ccc(O)cc3)CC2)nc2scc(-c3ccc(Cl)cc3)c12	3.66µM*	3.66µM*	?	4.61µM*	0.0	?
CCCn1c(N)cc(=O)n(CCC)c1=O	-36.1%	-12.8%	-6.5%	2.6%	18.1	?
COc1ccc(S(=O)(=O)N2CCOc3ccccc32)cc1	5.8µM*	5.17µM*	-5.1%	3.66µM*	108.1	4.61µM*
CC(C)c1ccc(N2C(=O)CC(NNC(=O)c3cccnc3)C2=O)cc1 (configuration not stated)	-3.3%	-3.9%	3.8%	-5.1%	28.0	4.3%
SMILES	SW480 rereplic	TDP1 cell CPT	Chronic BCR inh	DT40 TDP1 no CPT	IL-1B inflam inh	MCF10A rereplic
Cc1ccc(S(=O)(=O)N2CCCC(c3nc4c(nnn4Cc4ccc5c(c4)OCCO5)c(=O)[nH]3)C2)cc1 (configuration not stated)	?	?	-0.3%	?	?	?
CCC(=O)Nc1nn(C)c2nc3c(C)cccc3cc12	20.6µM*	-2.4%	-1.1%	?	0.1	6.51µM*
COc1cc(C2C3=C(COC3=O)OC(C)(C)Oc3cc4c(cc32)OCO4)cc(OC)c1OC (configuration not stated)	1.16µM*	1.03µM*	·	0.731µM*	16.5	1.16µM*
CC1=Nc2ccccc2/C1=C\c1nc(-c2ccccc2)oc1O	-4.5%	4.5%	?	-9.0%	30.6	1.9%
O=C(N/N=C/c1ccc2c(c1)OCO2)c1cccc(NC(=O)c2ccccc2Cl)c1	?	8.2µM*	?	8.2µM*	70.5	19.0%
CCc1ccc2ncc3c(-c4ccc(F)cc4)nn(CC(=O)NC4CCCCC4)c3c2c1	·	12.7%	·	-2.3%	·	·
COc1ccc(OC)c(-c2ccnc(-n3ncc(C(=O)NC(C)(C)CO)c3C3CC3)n2)c1	·	-3.4%[9.04 µM]	·	-14.3%	·	·
O=C(Nc1ccccc1F)C(=Cc1sc(N2CCOCC2)nc1-c1ccccc1)C(=O)Nc1ccccc1F	?	1.64µM*	-6.3%	5.17µM*	-23.9	3.26µM*
CCO[C@H]1OC(C(=O)N2CCN(C)CC2)=C[C@@H](c2ccc3c(c2)OCO3)[C@@H]1CCCO	-11.2%	-14.0%	-15.1%	0.3%	5.7	0.3%
O=C(CN1C(=O)c2cccc3cccc1c23)N1CCN(c2ccc(F)cc2)CC1	?	?	1.2%	-20.0%	14.1	11.2µM*
Cc1ccsc1/C=N/Nc1ncnc2nc[nH]c12	-10.0%	-10.8%	?	?	80.9	0.3%
Cc1ccc(CN(Cc2ccco2)C(=O)c2ccco2)cc1	-0.9%	?	-2.2%	-13.7%	0.0	-10.8%
